Experimental findings from PubChem BioAssay (EPA / NIEHS) are described below.

A short description of test [1]: ATG_M_32_CIS: Attagene CIS-FACTORIAL HepG2 Assay for M32 Transcription Factor (Internal Marker) (AID 2282949).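 Note: background control marker of the multiplexed CIS panel rather than a real target.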 The note with it: HepG2 Attagene cis-factorial M32 reporter, mRNA; actives raise or lower the signal. The essentials: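 Using DMSO as baseline, bidirectional curve fits were applied to reporter mRNA signals. These came from transiently transfected HepG2 cells exposed for 24 h, with RNA analysed by RT-PCR, FAM primer extension, HpaI digestion and CE.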

Test [2] has as its target Hypoxia-inducible factor 1-alpha (Homo sapiens) (UniProt Q16665). The test is described as follows: ATG_HIF1a_CIS: Attagene CIS-FACTORIAL HepG2 Assay for human Hypoxia Inducible Factor 1 (HIF1A) (AID 2282951). Conditions: HepG2 Attagene cis-factorial HIF1a reporter transcription; actives raise or lower the signal. The method, boiled down: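 Measures endogenous transcription-factor activity through cis-regulated reporter mRNA in HepG2. Cells dosed 24 h; transcripts quantified by RT-PCR with 6-FAM-labelled products separated by capillary electrophoresis; DMSO serves as negative control.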

The target of test [3] is Hepatocyte nuclear factor 6 (Homo sapiens) (UniProt Q9UBC0). The test is described as follows: ATG_HNF6_CIS: Attagene CIS-FACTORIAL HepG2 Assay for human Hepatocyte Nuclear Factor 6 (HNF6) (AID 2282952). The note with it: HepG2 Attagene cis-factorial HNF6 reporter transcription; actives raise or lower the signal. The method, boiled down: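 Endogenous transcription factor activity in human HepG2 liver cells was captured through cis-regulated reporter constructs. After 24 h treatment, reporter mRNA was measured by RT-PCR with capillary electrophoresis, and activity was fitted in both directions relative to DMSO.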
Chain of Hepatocyte nuclear factor 6 (Homo sapiens) (Q9UBC0 whole entry, looked up): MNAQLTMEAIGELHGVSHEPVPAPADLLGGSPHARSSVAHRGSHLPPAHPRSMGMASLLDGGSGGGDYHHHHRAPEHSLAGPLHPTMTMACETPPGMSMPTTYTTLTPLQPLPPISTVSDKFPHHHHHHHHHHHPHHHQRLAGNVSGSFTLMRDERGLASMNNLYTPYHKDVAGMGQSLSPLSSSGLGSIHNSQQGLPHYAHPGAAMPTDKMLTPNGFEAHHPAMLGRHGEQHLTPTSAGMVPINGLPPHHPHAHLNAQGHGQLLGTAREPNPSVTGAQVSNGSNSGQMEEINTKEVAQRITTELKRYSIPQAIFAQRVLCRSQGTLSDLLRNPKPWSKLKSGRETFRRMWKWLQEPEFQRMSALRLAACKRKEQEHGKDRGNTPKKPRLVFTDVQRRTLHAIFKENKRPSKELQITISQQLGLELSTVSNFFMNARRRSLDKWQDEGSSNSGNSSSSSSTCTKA

Test [4] concerns the target Heat shock factor protein 1 (Homo sapiens) (UniProt Q00613). The test is described as follows: ATG_HSE_CIS: Attagene CIS-FACTORIAL HepG2 Assay for human Heat Shock Transcription Factor 1 (HSE) (AID 2282953). Conditions: HepG2 HSE cis-reporter, Attagene RNA transcription; actives raise or lower the signal. The essentials: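 Endogenous transcription factor activity in transiently transfected HepG2, read as reporter mRNA by RT-PCR with fluorescent capillary electrophoresis after 24 h. Gain or loss of signal fitted versus DMSO baseline.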

A short description of test [5]: ATG_MRE_CIS: Attagene CIS-FACTORIAL HepG2 Assay for human Metal Responsive Element (MRE) (AID 2282954). Conditions: HepG2 MRE cis-reporter transcription, Attagene multiplex; actives raise or lower the signal. The essentials: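 RT-PCR/capillary electrophoresis readout of reporter mRNA, 24 h post-dosing, in HepG2 cells transfected with multiplexed cis-regulated reporter constructs. Gain or loss of signal fitted bidirectionally against DMSO baseline.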

Test [6] is described as follows: ATG_PBREM_CIS: Attagene CIS-FACTORIAL HepG2 Assay for human Phenobarbital-responsive Enhancer Module (PBREM) (AID 2282955). The note with it: HepG2 PBREM cis-reporter, Attagene multiplexed transcription; actives raise or lower the signal. The method, boiled down: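 Fluorescence of labelled reporter cDNA fragments, resolved by capillary electrophoresis, gives mRNA induction in transfected HepG2 cells treated for 24 h; DMSO serves as negative control and baseline.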

In test [7] the target is Paired box protein Pax-6 (Homo sapiens) (UniProt P26367). The test is described as follows: ATG_Pax6_CIS: Attagene CIS-FACTORIAL HepG2 Assay for human Paired Box 6 (PAX6) (AID 2282956). The note with it: HepG2 CIS-FACTORIAL PAX6 reporter transcription, RNA readout; actives raise or lower the signal. The method, boiled down:
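Read-out is reporter transcript level, measured by RT-PCR with fluorescent primer extension and capillary electrophoresis after 24 h dosing of transfected HepG2 cells. Activity in either direction fitted relative to DMSO control.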

Test [8] is described as follows: ATG_PXRE_CIS: Attagene CIS-FACTORIAL HepG2 Assay for human Pregnane X Receptor Element (PXRE) (AID 2282957). Conditions: HepG2 Attagene CIS-FACTORIAL PXRE reporter, mRNA; actives raise or lower the signal. The method, boiled down: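 Endogenous transcription factor activity in HepG2 was gauged through induction of reporter mRNA driven by a cis-regulating promoter element, sampled 24 h post-treatment. Activity was fitted in both directions against DMSO negative control.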

Test [9] in a line: ATG_PPRE_CIS: Attagene CIS-FACTORIAL HepG2 Assay for human Peroxisome Proliferator-activated Response Element (PPRE) (AID 2282958). Conditions: HepG2 PPRE cis-element reporter, Attagene transcription factor profiling; actives raise or lower the signal. The method, boiled down:
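Cells are first transfected transiently with the multiplexed reporter library, then dosed for 24 h. Total RNA is reverse-transcribed, amplified, fluorescently end-labeled and HpaI-cut before capillary electrophoresis; activity is fitted bidirectionally against DMSO controls.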

Test [10] in a line: ATG_RORE_CIS: Attagene CIS-FACTORIAL HepG2 Assay for human RAR-related Orphan Receptor Element (RORE) (AID 2282959). The note with it: HepG2 Attagene cis-factorial RORE reporter, mRNA; actives raise or lower the signal. The essentials:
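Cells were HepG2 carrying transfected cis-regulated reporter constructs, dosed for 24 hours. Total RNA was reverse-transcribed and reporter cDNA amplified, fluorescently labeled and sized by capillary electrophoresis. Activity was fitted bidirectionally relative to DMSO.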

The target of test [11] is Transcription factor Sp1 (Homo sapiens) (UniProt P08047). The test is described as follows: ATG_Sp1_CIS: Attagene CIS-FACTORIAL HepG2 Assay for human Specificity Protein 1 (Sp1) (AID 2282961). The note with it: HepG2 Sp1 cis-reporter transcription, actives raise or lower the signal. The essentials: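 Endogenous Sp1 activity was gauged in human liver HepG2 cells bearing transfected reporter units under a cis-regulating promoter. After 24 h dosing, reporter mRNA was quantified by RT-PCR with capillary electrophoresis, and activity fitted bidirectionally versus DMSO.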
Chain of Transcription factor Sp1 (Homo sapiens) (P08047 whole entry, looked up): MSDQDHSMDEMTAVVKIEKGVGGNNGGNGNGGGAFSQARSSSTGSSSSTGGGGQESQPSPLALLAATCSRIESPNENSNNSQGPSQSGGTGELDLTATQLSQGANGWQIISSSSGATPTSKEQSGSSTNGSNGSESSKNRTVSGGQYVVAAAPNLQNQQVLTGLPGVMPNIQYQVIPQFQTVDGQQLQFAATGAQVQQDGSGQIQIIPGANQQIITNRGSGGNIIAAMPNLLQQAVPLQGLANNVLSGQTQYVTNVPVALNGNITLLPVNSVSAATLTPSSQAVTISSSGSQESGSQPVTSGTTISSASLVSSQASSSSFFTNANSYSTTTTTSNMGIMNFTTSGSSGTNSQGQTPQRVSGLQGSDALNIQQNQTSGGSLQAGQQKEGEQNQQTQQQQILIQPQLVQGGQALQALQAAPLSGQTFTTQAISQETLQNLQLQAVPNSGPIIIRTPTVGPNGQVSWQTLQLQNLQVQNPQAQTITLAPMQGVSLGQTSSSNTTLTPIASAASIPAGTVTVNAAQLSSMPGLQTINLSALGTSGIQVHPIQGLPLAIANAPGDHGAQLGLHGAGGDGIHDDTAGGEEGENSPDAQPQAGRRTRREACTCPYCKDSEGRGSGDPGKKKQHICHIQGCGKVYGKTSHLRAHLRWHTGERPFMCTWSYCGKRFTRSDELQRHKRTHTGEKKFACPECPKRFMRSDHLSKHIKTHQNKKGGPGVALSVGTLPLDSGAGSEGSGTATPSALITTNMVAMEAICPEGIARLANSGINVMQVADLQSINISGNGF

Test [12] is described as follows: ATG_SREBP_CIS: Attagene CIS-FACTORIAL HepG2 Assay for human Sterol Regulatory Element Binding (SREBP) (AID 2282962). The note with it: HepG2 Attagene cis-factorial SREBP reporter, mRNA; actives raise or lower the signal. The method, boiled down: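 Endogenous SREBP activity read as cis-element-driven reporter transcript in transiently transfected HepG2, 24 h post-dosing; quantified via RT-PCR plus capillary electrophoresis of fluorescent fragments. Gain or loss of signal fitted relative to DMSO baseline.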

Test [13] has as its target Signal transducer and activator of transcription 3 (Homo sapiens) (UniProt P40763). Kind of test: ATG_STAT3_CIS: Attagene CIS-FACTORIAL HepG2 Assay for human Signal Transducer and Activator of Transcription 3 (STAT3) (AID 2282963). The note with it: HepG2, Attagene cis-factorial STAT3 reporter transcription; actives raise or lower the signal. The essentials: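 Readout: fluorescent reporter mRNA fragments resolved by capillary electrophoresis. Setup: HepG2 transfected with MRTUs reporting endogenous transcription-factor activity, dosed 24 h. Gain or loss of signal fitted bidirectionally against DMSO control.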

Test [14] can be described thus: ATG_TA_CIS: Attagene CIS-FACTORIAL HepG2 Assay for human TA Basal Promoter (AID 2282964). Conditions: HepG2 Attagene CIS-factorial TA basal promoter reporter; actives raise or lower the signal. The method, boiled down: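 Background-control readout: TA basal promoter reporter mRNA, fitted in both directions relative to DMSO. Measured by RT-PCR and capillary electrophoresis 24 hours after treating HepG2 human liver cells transiently carrying multiplexed cis-regulated reporter constructs.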

Test [15] in a line: ATG_TCF_b_cat_CIS: Attagene CIS-FACTORIAL HepG2 Assay for human T-Cell-Factor with beta-catenin (TCF/b-cat) (AID 2282965). The note with it: HepG2 TCF/beta-catenin cis-reporter transcription, actives raise or lower the signal. The essentials:
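Cells of the HepG2 line carry transiently transfected reporter units whose promoters respond to endogenous factors. Twenty-four hours post-dosing, reporter mRNA induction is measured by fluorescent RT-PCR and capillary electrophoresis, with DMSO as baseline.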

Test [16] is described as follows: ATG_TAL_CIS: Attagene CIS-FACTORIAL HepG2 Assay for human TAL Basal Promoter (AID 2282966).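 Note: background control endpoint measuring basal TAL promoter reporter mRNA not a specific factor.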 Conditions: HepG2 Attagene cis-factorial TAL promoter reporter; actives raise or lower the signal. The method, boiled down: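 Endogenous transcription-factor activity is sensed in HepG2 cells through transfected cis-promoter reporter constructs. After 24 h dosing, reporter transcripts are quantified by RT-PCR and capillary electrophoresis. Gain or loss of signal is fitted relative to DMSO.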

Test [17] in a line: ATG_TGFb_CIS: Attagene CIS-FACTORIAL HepG2 Assay for human Transforming Growth Factor (TGF) (AID 2282967). The note with it: HepG2 Attagene CIS TGFb reporter, mRNA transcription; actives raise or lower the signal. The essentials:
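Endogenous TGFB1-linked transcription factor activity read as reporter mRNA via RT-PCR and capillary electrophoresis, 24 h after dosing transiently transfected HepG2 cells. Gain or loss of signal fitted relative to DMSO.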

A short description of test [18]: ATG_VDRE_CIS: Attagene CIS-FACTORIAL HepG2 Assay for human Vitamin D Receptor Element (VDRE) (AID 2282968). Conditions: HepG2 VDRE cis-reporter transcription, actives raise or lower the signal. The method, boiled down: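 Transient MRTU transfection of HepG2, 24 h compound exposure. Readout: reporter transcripts via RT-PCR and capillary electrophoresis, fluorescence. Bidirectional fit vs DMSO.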

Test [19] in a line: ATG_Sox_CIS: Attagene CIS-FACTORIAL HepG2 Assay for human SRY-box transcription factor (SOX) (AID 2282960). Conditions: HepG2 Attagene cis-factorial SOX reporter, mRNA; actives raise or lower the signal. The essentials: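 Transient MRTU transfection of HepG2; 24 h compound incubation; TriZol RNA, oligo(dT) RT, PCR, 6-FAM primer extension, HpaI cut, CE. Bidirectional fit, DMSO = baseline.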

Molecules are shown by their SMILES. The source holds several records for some structures; these can differ, active in one and inactive in another. Active and inactive are the calls of the source. Rule for the calls: active = hit-call score of the fitted dose curve at least 0.9, where 1 is the maximum; inactive = score below 0.9.

Chain of Signal transducer and activator of transcription 3 (Homo sapiens) (P40763 whole entry, looked up, the tested form may be a part): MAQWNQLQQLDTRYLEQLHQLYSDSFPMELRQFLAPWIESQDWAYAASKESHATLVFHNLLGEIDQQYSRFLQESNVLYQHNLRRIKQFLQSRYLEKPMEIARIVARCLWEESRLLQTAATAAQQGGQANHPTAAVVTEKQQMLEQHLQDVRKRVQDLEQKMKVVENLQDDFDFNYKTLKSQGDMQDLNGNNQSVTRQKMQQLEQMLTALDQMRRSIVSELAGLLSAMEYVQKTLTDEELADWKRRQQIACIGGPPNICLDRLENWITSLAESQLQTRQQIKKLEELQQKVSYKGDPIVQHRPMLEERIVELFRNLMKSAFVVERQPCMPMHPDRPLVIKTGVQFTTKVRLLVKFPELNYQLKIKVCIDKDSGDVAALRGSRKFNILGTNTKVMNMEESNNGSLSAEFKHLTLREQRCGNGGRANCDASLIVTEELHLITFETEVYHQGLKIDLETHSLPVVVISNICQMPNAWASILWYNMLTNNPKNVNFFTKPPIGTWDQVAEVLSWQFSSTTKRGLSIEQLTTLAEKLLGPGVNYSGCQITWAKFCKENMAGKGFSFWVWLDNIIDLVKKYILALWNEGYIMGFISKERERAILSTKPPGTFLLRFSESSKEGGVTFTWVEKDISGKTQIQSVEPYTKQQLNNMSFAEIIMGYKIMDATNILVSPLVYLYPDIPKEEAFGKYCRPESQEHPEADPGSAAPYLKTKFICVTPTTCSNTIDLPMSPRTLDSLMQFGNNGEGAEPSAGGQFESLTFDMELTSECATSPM
Chain of Hypoxia-inducible factor 1-alpha (Homo sapiens) (Q16665 whole entry, looked up): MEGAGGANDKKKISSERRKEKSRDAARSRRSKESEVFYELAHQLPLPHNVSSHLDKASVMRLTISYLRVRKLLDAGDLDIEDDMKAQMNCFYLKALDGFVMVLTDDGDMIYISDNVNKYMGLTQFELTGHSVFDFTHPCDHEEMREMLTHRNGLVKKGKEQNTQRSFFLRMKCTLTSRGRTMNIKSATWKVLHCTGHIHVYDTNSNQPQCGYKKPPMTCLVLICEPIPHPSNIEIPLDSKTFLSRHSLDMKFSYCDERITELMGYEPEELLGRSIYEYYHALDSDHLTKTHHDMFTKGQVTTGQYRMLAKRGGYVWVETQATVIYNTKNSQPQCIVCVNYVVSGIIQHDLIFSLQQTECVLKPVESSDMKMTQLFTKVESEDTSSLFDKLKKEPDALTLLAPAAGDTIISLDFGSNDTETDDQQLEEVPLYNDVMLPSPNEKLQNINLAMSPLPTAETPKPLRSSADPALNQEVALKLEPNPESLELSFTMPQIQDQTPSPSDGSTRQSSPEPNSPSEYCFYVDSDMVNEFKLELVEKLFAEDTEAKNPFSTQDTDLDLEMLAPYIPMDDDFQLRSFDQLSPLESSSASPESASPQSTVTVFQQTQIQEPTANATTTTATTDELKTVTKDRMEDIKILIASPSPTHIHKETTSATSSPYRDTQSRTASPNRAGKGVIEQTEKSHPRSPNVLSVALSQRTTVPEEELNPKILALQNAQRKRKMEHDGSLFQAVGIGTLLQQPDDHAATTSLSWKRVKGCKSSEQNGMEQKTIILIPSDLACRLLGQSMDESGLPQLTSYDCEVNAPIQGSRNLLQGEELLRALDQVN
Chain of Paired box protein Pax-6 (Homo sapiens) (P26367 whole entry, looked up): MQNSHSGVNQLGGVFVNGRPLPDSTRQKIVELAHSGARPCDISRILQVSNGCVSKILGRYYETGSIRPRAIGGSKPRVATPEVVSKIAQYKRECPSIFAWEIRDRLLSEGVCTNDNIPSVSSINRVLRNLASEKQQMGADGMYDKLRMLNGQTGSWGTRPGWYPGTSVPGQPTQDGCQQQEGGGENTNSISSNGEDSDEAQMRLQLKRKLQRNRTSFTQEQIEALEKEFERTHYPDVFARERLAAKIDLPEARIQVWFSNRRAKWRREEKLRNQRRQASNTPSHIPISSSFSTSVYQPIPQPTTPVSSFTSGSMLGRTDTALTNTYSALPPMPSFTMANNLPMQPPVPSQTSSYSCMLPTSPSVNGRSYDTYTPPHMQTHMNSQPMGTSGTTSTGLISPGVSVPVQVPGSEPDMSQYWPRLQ
Chain of Heat shock factor protein 1 (Homo sapiens) (Q00613 whole entry, looked up): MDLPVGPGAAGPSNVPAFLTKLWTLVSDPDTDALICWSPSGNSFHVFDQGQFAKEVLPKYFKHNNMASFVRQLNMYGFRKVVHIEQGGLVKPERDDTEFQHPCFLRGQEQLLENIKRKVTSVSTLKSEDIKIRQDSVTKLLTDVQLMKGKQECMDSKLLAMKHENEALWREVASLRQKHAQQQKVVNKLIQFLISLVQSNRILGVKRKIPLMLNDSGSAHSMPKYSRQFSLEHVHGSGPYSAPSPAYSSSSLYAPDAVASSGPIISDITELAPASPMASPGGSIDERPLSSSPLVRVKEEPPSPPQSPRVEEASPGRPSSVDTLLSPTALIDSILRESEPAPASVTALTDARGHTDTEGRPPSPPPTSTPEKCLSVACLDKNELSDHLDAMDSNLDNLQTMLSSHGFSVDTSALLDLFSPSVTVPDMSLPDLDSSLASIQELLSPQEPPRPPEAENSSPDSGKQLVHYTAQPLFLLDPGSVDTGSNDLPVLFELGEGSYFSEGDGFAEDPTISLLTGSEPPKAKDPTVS

As usually defined, the AC50 is the concentration at which the activity in the assay is half-maximal. As to `CC(C=O)Cc1ccc2c(c1)OCO2` (stereo not drawn), the molecule was classed as inactive in test [1], in [2], in test [3], in test [4], in test [5] and in test [6]. In addition, the molecule was classed as inactive in test [7], in [9], in test [10], in test [11], in [12] and in test [13]. Moreover, the result in [14], in test [15], in [16] and in test [17] was inactive. The results for the AC50 in test [8] and in test [18] were 17 µM (active) and 12.8 µM (active), respectively.

For `O=C1C=CC(=O)c2ccccc21`, the molecule was classed as inactive in [1], in test [2], in test [3], in test [4], in [5] and in test [6]. Also, the molecule was called inactive in test [7], in [8], in [9], in test [10], in [19] and in test [11]. Also, the molecule was called inactive in test [12], in test [13], in test [14], in test [15], in test [16] and in test [17]. In addition, the call in test [18] was inactive.

For the molecule `CCCCOC(=O)COC(=O)c1ccccc1C(=O)OCCCC`, the call in test [1], in test [2], in test [3], in [4], in test [5] and in test [6] was inactive. Moreover, the call in test [7], in test [11], in [12], in test [13], in test [14] and in test [15] was inactive. Besides, the call in [16] and in test [17] was inactive. The AC50 in [8] was 40.9 µM (active); in test [9] it was 42.6 µM (active); in test [10], 53.2 µM (active).

With `Nc1ccc(N)cc1`, the call in test [1], in test [2], in test [3], in test [5], in test [6] and in test [10] was inactive. For the same molecule, the call in test [19], in test [11], in [12], in test [13], in [14] and in test [15] was inactive. Further, the molecule was called inactive in test [16], in test [17] and in test [18]. Also, the half-maximal activity concentration (AC50) in test [2] was 100 µM (active); in test [15] it was 27.7 µM (active); in [17] it was 23.8 µM (active).

Take `NC(=O)CCl`: the call in [1], in test [2], in test [3], in test [4], in test [5] and in test [6] was inactive. The molecule was classed as inactive in test [7], in test [9], in test [10], in [19], in [11] and in test [13]. Further, the result in test [14], in test [15], in test [16], in test [17] and in [18] was inactive.

In the case of `C#C[C@]1(O)CC[C@H]2[C@@H]3CCC4=CC(=O)CC[C@]4(C)[C@H]3CC[C@@]21C`, the molecule was classed as inactive in test [1], in [3], in test [4], in test [5], in test [6] and in test [7]. Besides, the outcome in test [9], in test [10], in test [19], in [11], in test [12] and in [13] was inactive. Also, the molecule was classed as inactive in test [14], in [15] and in test [16].

As to `CC(C)(C)c1ccccc1O`, the AC50 is 170 µM (active) in test [1]; 182 µM (active) in [2]; 147 µM (active) in test [3]; 149 µM (active) in test [5]; 165 µM (active) in test [7]; 23.9 µM (active) in [8]. In addition, the AC50 was 160 µM (active) in test [10], 163 µM (active) in test [12] and 129 µM (active) in test [18]. Moreover, the molecule was classed as inactive in test [4], in test [6], in test [9], in test [11], in test [13] and in [14]. Further, the molecule was classed as inactive in test [15] and in [16].

As for `COc1ccccc1N`, the call in test [1], in test [2], in [3], in [4], in test [5] and in test [7] was inactive. Besides, the molecule was called inactive in test [8], in [10], in test [19], in [11], in test [12] and in [13]. Besides, the molecule was classed as inactive in test [14], in [15], in test [16] and in test [17]. Besides, the AC50 in [8] is 59.1 µM (active).
